# Data taken from PubChem BioAssay (Tox21).
# Results filed as inconclusive are left out. Entries that show only a call come without a potency. The source made the active and inactive calls. Calls come from the whole dose curve.
# Test: Nuclear factor erythroid 2-related factor 2/antioxidant responsive element (Nrf2/ARE) small molecule agonists: luciferase reporter gene qHTS assay in human keratinocytes (AID 1919969); note: nearly all actives have a fitted effect of over 35% in size
# Conditions: KeratinoSens HaCaT ARE-luciferase, luminescence, 24 h; series mostly up to 92.4 µM
# Potency is the fitted concentration of half-maximal effect.
row,Compound,Potency
1,O=C(NC(=O)c1c(F)cccc1F)Nc1ccc(OC(F)(F)C(F)OC(F)(F)F)c(Cl)c1 (stereo not given),inactive
2,COC(=O)C1=CCCN(C)C1,inactive
3,COc1nn(C(=O)NS(=O)(=O)c2ccccc2OC(F)(F)F)c(=O)n1C,inactive
4,CC1C(=O)C[C@]2(C(C)C)C[C@H]12 (stereo not given in full),inactive
5,COC(=O)/C=C(\C)OP(=O)(OC)OC,inactive
6,COP(=S)(OC)Oc1ccc(S(N)(=O)=O)cc1,inactive
7,N#CC(C#N)=NNc1cccc(Cl)c1,7.7 µM (active)
8,O=CC=O,inactive
9,COC(=O)c1ccccc1S(=O)(=O)NC(=O)Nc1nc(C)cc(C)n1,inactive
10,CCOP(=S)(OCC)Oc1cc(-c2ccccc2)on1,inactive
11,CCCN1CCC[C@@H]2Cc3nc(N)ncc3C[C@H]21,inactive
12,CCCN(CCC)c1c([N+](=O)[O-])cc(S(N)(=O)=O)cc1[N+](=O)[O-],inactive
13,CN(C)CCc1c[nH]c2ccccc12,108 µM (active)
14,CC1(C)CCC(Cc2ccc(Cl)cc2)C1(O)Cn1cncn1 (stereo not given),inactive
15,CC(=O)C(Cl)(Cl)Cl,20.9 µM (active)
16,C=C(Cl)CSC(=S)N(CC)CC,66.8 µM (active)
17,O=[N+]([O-])c1cc(Cl)c(Cl)cc1Cl,inactive
18,Cc1cccc(C)c1NC1=NCCCS1,inactive

row,Compound,Potency
1,CCC1(c2cccc(O)c2)CCCCN(C)C1 (stereo not given),inactive
2,CCOC(=O)COc1ccc(Cl)cc1Cl,inactive
3,C=C(C)C(=O)OCCCCOC(=O)C(=C)C,inactive
4,CNC(C)Cc1ccc2c(c1)OCO2 (stereo not given),84.3 µM (active)
5,CCOP(=O)(NC(C)C)Oc1ccc(SC)c(C)c1 (stereo not given),15.4 µM (active)
6,COC(=O)C(C)Oc1ccc(Oc2ccc(Cl)cc2Cl)cc1 (stereo not given),inactive
7,CN1C(=O)COc2c(C(=O)NC3CN4CCC3CC4)cc(Cl)cc21 (stereo not given),inactive
8,CC(C)(C)NCC(O)c1cc(Cl)c(N)c(C(F)(F)F)c1 (stereo not given),inactive
9,CCOP(=S)(OCC)SCSCC,inactive
10,C#CC(C)(C)O,inactive
11,CC(O)C(=O)[O][Hg][c]1ccccc1 (stereo not given),0.864 µM (active)
12,O=Cc1ccc2c(c1)OCO2,inactive
13,C[CH2][Hg][N]1C(=O)C2C(C1=O)C1(Cl)C(Cl)=C(Cl)C2(Cl)C1(Cl)Cl (stereo not given),2.91 µM (active)
14,CCCCCCCCCCCCCN1CC(C)OC(C)C1 (stereo not given),inactive
15,CCOC(=O)C(Cl)C(C)=O (stereo not given),inactive
16,c1ccc2c(c1)[nH]c1cnccc12,inactive
17,Fc1cccc(Cl)c1CCl,inactive
